Here are results for 30 compounds from ChEMBL document CHEMBL3988442, “University of Dundee, Small-Polar-MMV Screening Library” (2021).

For this experiment, the target named is T1, Methionyl-tRNA synthetase, putative (Leishmania donovani (strain BPK282A1)) (UniProt E9BF75).
T1 sequence (whole entry): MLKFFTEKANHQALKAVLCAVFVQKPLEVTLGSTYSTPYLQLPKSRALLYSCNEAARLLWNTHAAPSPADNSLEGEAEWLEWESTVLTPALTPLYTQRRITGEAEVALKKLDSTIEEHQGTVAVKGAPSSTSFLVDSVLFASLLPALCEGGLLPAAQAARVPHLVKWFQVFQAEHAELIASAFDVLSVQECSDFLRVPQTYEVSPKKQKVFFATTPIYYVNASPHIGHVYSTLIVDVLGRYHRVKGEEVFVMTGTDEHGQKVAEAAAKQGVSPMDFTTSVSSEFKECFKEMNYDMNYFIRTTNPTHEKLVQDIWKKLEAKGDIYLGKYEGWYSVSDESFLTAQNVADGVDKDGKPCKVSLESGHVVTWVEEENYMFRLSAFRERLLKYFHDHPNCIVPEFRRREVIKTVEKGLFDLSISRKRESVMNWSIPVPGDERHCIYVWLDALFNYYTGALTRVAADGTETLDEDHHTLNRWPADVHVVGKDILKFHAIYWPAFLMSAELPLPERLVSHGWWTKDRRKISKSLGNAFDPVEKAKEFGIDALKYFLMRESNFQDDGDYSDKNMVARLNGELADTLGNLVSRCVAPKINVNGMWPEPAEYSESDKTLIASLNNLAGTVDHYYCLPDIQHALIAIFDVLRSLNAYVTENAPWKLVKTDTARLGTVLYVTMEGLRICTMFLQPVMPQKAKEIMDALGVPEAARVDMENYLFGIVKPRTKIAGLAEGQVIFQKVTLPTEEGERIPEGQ
The experiment in a line: Leishmania donovani Methionine tRNA synthetase (LdMetRS):v7. Dose response assay. The format is functional. On the set-up: conc 80 nM, time 150 minutes.

Structures are written as SMILES.

With `Cc1nc(N(C)CC(=O)NC2CC2)c2c3c(sc2n1)CCC3`, the PXC50 runs as follows: (MAX_EFFECT 3.703703704) under 4; (MAX_EFFECT 5.866666667) under 4.

Turning to `CC(C)(C)OC(=O)N1CCN(c2ccc3ccc(C(=O)NC4CCCC4)cn23)CC1`, the PXC50 is under 4 (MAX_EFFECT 20.86513995) and under 4 (MAX_EFFECT 27.19298246).

In the case of `Cc1nc(NC(CC(C)C)C(=O)O)c2c3c(sc2n1)CCCC3` (stereo not given), the PXC50 is, setting by setting: (MAX_EFFECT 16.83673469) under 4; (MAX_EFFECT 16.91919192) under 4.

As for `CC1CCc2c(Cl)cc(Cl)c(O)c2N1` (stereo not given), the PXC50 was under 3 (MAX_EFFECT 23.76425856) and under 3 (MAX_EFFECT 24.40604752).

For the compound `Cc1sc2nc(CCN)nc(N(CCN(C)C)CC3CCCO3)c2c1C` (stereo not given), the PXC50 is, setting by setting: (MAX_EFFECT 8.838383838) under 4; (MAX_EFFECT 10.20408163) under 4.

As to `NC(=O)C1CN(c2nc(C3CC3)nc3sc4c(c23)CCCC4)CCO1` (stereo not given), the PXC50 was under 4 (MAX_EFFECT 5.699481865) and under 4 (MAX_EFFECT 7.446808511).

Regarding `Cc1sc2nc(CCN)nc(N(C)CCCC3CCCO3)c2c1C` (stereo not given), the PXC50 (MAX_EFFECT 15.90909091) is under 4 and the PXC50 (MAX_EFFECT 18.36734694) was under 4.

Regarding `CC(=O)N1CCN(c2ccc3ncc(-c4ccc5onc(N)c5c4)n3n2)CC1`, the PXC50 by setting is: (MAX_EFFECT 15.77608142) under 4; (MAX_EFFECT 16.66666667) under 4.

As to `CCN1CCN(c2nc(-c3cccc(OC)c3)cc(C(F)(F)F)n2)CC1`, the PXC50 is, setting by setting: (MAX_EFFECT 17.85714286) under 4; (MAX_EFFECT 18.43434343) under 4.

Take `CC1CCN(c2nc3c(c(C(F)(F)F)n2)CCCCC3)CC1`: the PXC50 was under 4 (MAX_EFFECT 8.396946565) and under 4 (MAX_EFFECT 11.83879093).

Regarding `Cc1sc2nc(-c3cccnc3)nc(NCCN3CCOCC3)c2c1C`, the PXC50 runs as follows: (MAX_EFFECT 3.015075377) under 4; (MAX_EFFECT 4.668304668) under 4.

`CN1CCN(c2ccc3ccc(C(=O)N4CCCO4)cn23)CC1`: the PXC50 is, setting by setting: (MAX_EFFECT 9.85915493) under 4; (MAX_EFFECT 16.48148148) under 4.

Turning to `Cc1cc2c(N3CCCCC3)nc(-c3cccnc3)nc2s1`, the PXC50 reads like this: (MAX_EFFECT 30.15075377) under 4; (MAX_EFFECT 37.1007371) under 4.

With `CCc1nc(NCCCN(C)C)c2c3c(sc2n1)CCC3`, the PXC50 is under 4 (MAX_EFFECT 11.05527638) and under 4 (MAX_EFFECT 11.54791155).

As to `O=C1CC[C@@H](COc2cccc(F)c2Oc2ccc(Cl)cc2)N1`, the PXC50 runs as follows: (MAX_EFFECT 7.462686567) under 4; (MAX_EFFECT 9.316770186) under 4.

With `Cc1nc(N2CCN(C3CCOCC3)CC2)c2ccsc2n1`, the PXC50 by setting is: (MAX_EFFECT 2.659574468) under 4; (MAX_EFFECT 4.663212435) under 4.

On to `Cc1nc(N2CCc3ccccc3C2)c2c3c(sc2n1)CCC3`, for which the PXC50 by setting is: (BOTTOM 1.539204696, HILLSLOPE 1.85727021, MAX_EFFECT 61.30653266, TOP 67.5568533) 4.58; (BOTTOM -2.995522408, HILLSLOPE 1.216214635, MAX_EFFECT 78.37837838, TOP 108.7860492) 4.36.

Turning to `Cc1sc2nc(CCN)nc(N3CCN(S(C)(=O)=O)CC3)c2c1C`, the PXC50 reads like this: (MAX_EFFECT 9.660574413) under 4; (MAX_EFFECT 10.96605744) under 4.

Take `Nc1noc2ccc(-c3cnc4ccc(NCc5cccnc5)nn34)cc12`: the PXC50 is, setting by setting: (MAX_EFFECT 15.26717557) under 4; (MAX_EFFECT 15.78947368) under 4.

In the case of `Cc1nc(NCCC(C)C)c2c3c(sc2n1)CCCC3`, the PXC50 was under 4 (MAX_EFFECT 30.4) and under 4 (MAX_EFFECT 33.86243386).

Take `Cc1nc(NC(C(=O)O)C(C)C)c2c3c(sc2n1)CCC3` (stereo not given): the PXC50 reads like this: (MAX_EFFECT 7.537688442) under 4; (MAX_EFFECT 7.616707617) under 4.

Take `O=C(c1cc[nH]n1)N1CCC(F)(F)C2(CCN(c3ccccn3)C2)C1` (stereo not given): the PXC50 runs as follows: (MAX_EFFECT 8.450704225) under 4; (MAX_EFFECT 10.92592593) under 4.

`Cc1sc2nc(CN3CCOCC3)nc(NC(C)(C)CCO)c2c1C` registered a PXC50 (MAX_EFFECT 4.371584699) of under 4 and a PXC50 (MAX_EFFECT 8.021390374) of under 4.

Turning to `CN(c1ncnc2c1CCC2)C1CCCN(c2cccnn2)C1` (stereo not given), the PXC50 is, setting by setting: (MAX_EFFECT 11.7370892) under 4; (MAX_EFFECT 15.37037037) under 4.

`Cc1nc(N(C)CC(=O)N(C)C)c2c(-c3ccccc3)csc2n1`: the PXC50 is under 4 (MAX_EFFECT 5.289672544) and under 4 (MAX_EFFECT 6.361323155).

Consider `O=C(CO)N1CCC(F)(F)C2(CCN(c3ccccc3)C2)C1` (stereo not given), for which the PXC50 is, setting by setting: (MAX_EFFECT 15.37037037) under 4; (MAX_EFFECT 18.30985915) under 4.

Turning to `Cc1sc2nc(-c3cccnc3)nc(N3CCCC(CO)C3)c2c1C` (stereo not given), the PXC50 is 4.07 (BOTTOM 0.693465662, HILLSLOPE 1.473836838, MAX_EFFECT 56.47668394, TOP 100.0) and 4.06 (BOTTOM -1.655591932, HILLSLOPE 1.509629481, MAX_EFFECT 54.25531915, TOP 100.0).

In the case of `CS(=O)(=O)N1CCN(c2ccc3ncc(C(=O)NC4CCCC4)cn23)CC1`, the PXC50 is, setting by setting: (MAX_EFFECT 7.456140351) under 4; (MAX_EFFECT 9.895833333) under 4.

`CCN1CCN(c2nc(-c3cccnc3)nc3sc(C)cc23)CC1`: the PXC50 reads like this: (MAX_EFFECT 2.18579235) under 4; (MAX_EFFECT -3.20855615) under 4.

Take `Cc1nc(NCC(C)(C)O)c2c3c(sc2n1)CCCC3`: the PXC50 reads like this: (MAX_EFFECT 11.84210526) under 4; (MAX_EFFECT 12.5) under 4.
